Laboratory results: PubChem BioAssay AID1159580 (chemical genetic matrix, 2015)
Where “and” joins values, the source holds several entries; their conditions need not be identical. Identical values can stand only once. The campaign covered roughly 5,500 compounds. About 2,000 (36%) were called active. About 18% were inconclusive and are not listed. Cut-off read from the data, not from the text of the source: active = normalized growth mostly below about 0.91 (no sharp cut-off); inconclusive = no clear call, values can overlap the other calls; inactive = mostly above about 0.92. This is one part of the list.

Experiment: chemical genetic growth profiling, strain panel (AID 1159580);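 note: tested at 20 µM; growth read once vehicle control cultures reached saturation at 30 °C; 1 = growth at the plate median or of vehicle wells; lower values mean less growth of the strain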
Details: growth OD

Measured: normalized growth

CCN(Cc1ccncc1)C(=O)C(CO)c1ccccc1 (stereo unspecified)
inactive: S. cerevisiae deletion strains, locus YJR075W, strain HOC1, hits give low values 0.989 | S. cerevisiae deletion strains, locus YKL009W, strain mrt4, hits give low values 1.01 | S. cerevisiae deletion strains, locus YKL068W, hits give low values 0.982 | S. cerevisiae deletion strains, locus YKL085W, strain MDH1 (second series), hits give low values 0.977 | S. cerevisiae deletion strains, locus YKL085W, strain MDH1, hits give low values 0.977 | S. cerevisiae deletion strains, locus YKL160W, strain elf1, hits give low values 1.02 | S. cerevisiae deletion strains, locus YKL190W, strain CNB1, hits give low values 0.992 | S. cerevisiae deletion strains, locus YKR001C, strain vps1, hits give low values 0.999 | S. cerevisiae deletion strains, locus YKR026C, strain gcn3, hits give low values 1.04 | S. cerevisiae deletion strains, locus YKR091W, strain srl3, hits give low values 1.02 | S. cerevisiae deletion strains, locus YLL001W, strain dnm1, hits give low values 1.02 | S. cerevisiae deletion strains, locus YLL026W, hits give low values 1.03 | S. cerevisiae deletion strains, locus YLL041C, strain sdh2, hits give low values 1.02 | S. cerevisiae deletion strains, locus YLR027C, strain aat2, hits give low values 1.02 | S. cerevisiae deletion strains, locus YLR039C, strain RIC1, hits give low values 0.977 | S. cerevisiae deletion strains, locus YLR058C, strain SHM2, hits give low values 0.998 | S. cerevisiae deletion strains, locus YLR102C, strain apc9, hits give low values 0.991 | S. cerevisiae deletion strains, locus YLR113W, strain HOG1, hits give low values 0.988 | S. cerevisiae deletion strains, locus YLR221C, strain rsa3, hits give low values 1.03 | S. cerevisiae deletion strains, locus YLR258W, strain gsy2, hits give low values 1.05 | S. cerevisiae deletion strains, locus YLR262C, strain YPT6 (second series), hits give low values 1.07 | S. cerevisiae deletion strains, locus YLR262C, strain YPT6, hits give low values 1.01 | S. cerevisiae deletion strains, locus YLR268W, strain sec22, hits give low values 0.954 | S. cerevisiae deletion strains, locus YLR320W, strain mms22, hits give low values 1.02 | S. cerevisiae deletion strains, locus YLR330W, strain CHS5, hits give low values 0.991 | S. cerevisiae deletion strains, locus YLR342W, strain FKS1 (second series), hits give low values 1.05 | S. cerevisiae deletion strains, locus YLR342W, strain FKS1, hits give low values 1.02 | S. cerevisiae deletion strains, locus YLR357W, strain rsc2, hits give low values 1.04 | S. cerevisiae deletion strains, locus YLR370C, strain arc18, hits give low values 1.03 | S. cerevisiae deletion strains, locus YLR371W, strain rom2, hits give low values 0.989 | S. cerevisiae deletion strains, locus YLR384C, strain iki3, hits give low values 1.03 | S. cerevisiae deletion strains, locus YLR418C, strain cdc73, hits give low values 0.995 | S. cerevisiae deletion strains, locus YML016C, strain PPZ1, hits give low values 1 | S. cerevisiae deletion strains, locus YML032C, strain rad52, hits give low values 0.978 | S. cerevisiae deletion strains, locus YML120C, strain ndi1, hits give low values 1.03 | S. cerevisiae deletion strains, locus YML124C, strain tub3, hits give low values 0.997 | S. cerevisiae deletion strains, locus YMR058W, strain fet3, hits give low values 1.02 | S. cerevisiae deletion strains, locus YMR078C, strain ctf18, hits give low values 0.999 | S. cerevisiae deletion strains, locus YMR125W, strain sto1, hits give low values 1.03 | S. cerevisiae deletion strains, locus YMR129W, hits give low values 1.02 | S. cerevisiae deletion strains, locus YMR205C, strain PFK2, hits give low values 1.05 | S. cerevisiae deletion strains, locus YMR223W, strain ubp8, hits give low values 1.02 | S. cerevisiae deletion strains, locus YMR231W, strain pep5, hits give low values 1.03 | S. cerevisiae deletion strains, locus YMR263W, strain SAP30, hits give low values 0.999 and 1 | S. cerevisiae deletion strains, locus YMR307W, strain GAS1, hits give low values 1.05 and 1.01 | S. cerevisiae deletion strains, locus YNL067W, strain RPL9B, hits give low values 0.98 | S. cerevisiae deletion strains, locus YNL071W, strain lat1, hits give low values 1.03 | S. cerevisiae deletion strains, locus YNL128W, strain TEP1, hits give low values 0.985 | S. cerevisiae deletion strains, locus YNL153C, strain GIM3, hits give low values 0.992 | S. cerevisiae deletion strains, locus YNL175C, strain NOP13, hits give low values 0.995 | S. cerevisiae deletion strains, locus YNL183C, strain NPR1, hits give low values 0.944 | S. cerevisiae deletion strains, locus YNL197C, strain WHI3, hits give low values 1.02 | S. cerevisiae deletion strains, locus YNL209W, strain ssb2, hits give low values 1.04 | S. cerevisiae deletion strains, locus YNL224C, strain SQS1, hits give low values 1 | S. cerevisiae deletion strains, locus YNL233W, strain BNI4, hits give low values 1 | S. cerevisiae deletion strains, locus YNL248C, strain rpa49, hits give low values 1.02 | S. cerevisiae deletion strains, locus YNL250W, strain rad50, hits give low values 0.982 | S. cerevisiae deletion strains, locus YNL271C, strain bni1, hits give low values 0.982 | S. cerevisiae deletion strains, locus YNL298W, strain CLA4, hits give low values 1 | S. cerevisiae deletion strains, locus YNL307C, strain MCK1, hits give low values 0.994 | S. cerevisiae deletion strains, locus YNL322C, strain KRE1 (second series), hits give low values 1.03 | S. cerevisiae deletion strains, locus YNL322C, strain KRE1, hits give low values 0.992 | S. cerevisiae deletion strains, locus YNR049C, strain mso1, hits give low values 1.04 | S. cerevisiae deletion strains, locus YNR052C, strain pop2, hits give low values 0.991 | S. cerevisiae deletion strains, locus YOL006C, strain TOP1, hits give low values 0.948 | S. cerevisiae deletion strains, locus YOL012C, strain htz1 0.82 | S. cerevisiae deletion strains, locus YOL147C, strain pex11, hits give low values 0.986 | S. cerevisiae deletion strains, locus YOR001W, strain rrp6, hits give low values 1.02 | S. cerevisiae deletion strains, locus YOR061W, strain CKA2, hits give low values 0.988 | S. cerevisiae deletion strains, locus YOR069W, strain VPS5, hits give low values 1 | S. cerevisiae deletion strains, locus YOR070C, strain gyp1, hits give low values 1.02 | S. cerevisiae deletion strains, locus YOR080W, strain dia2, hits give low values 1.03 | S. cerevisiae deletion strains, locus YOR083W, strain WHI5 (second series), hits give low values 1 | S. cerevisiae deletion strains, locus YOR083W, strain WHI5, hits give low values 1.01 | S. cerevisiae deletion strains, locus YOR106W, strain vam3, hits give low values 1.03 | S. cerevisiae deletion strains, locus YOR136W, strain idh2, hits give low values 0.997 | S. cerevisiae deletion strains, locus YOR144C, strain elg1, hits give low values 0.992 | S. cerevisiae deletion strains, locus YOR184W, strain ser1, hits give low values 1.01 | S. cerevisiae deletion strains, locus YOR231W, strain MKK1, hits give low values 0.987 | S. cerevisiae deletion strains, locus YOR265W, strain rbl2, hits give low values 1.02 | S. cerevisiae deletion strains, locus YOR270C, strain vph1, hits give low values 1.05 | S. cerevisiae deletion strains, locus YOR290C, strain snf2, hits give low values 1.01 | S. cerevisiae deletion strains, locus YOR316C, strain cot1, hits give low values 0.984 | S. cerevisiae deletion strains, locus YPL051W, strain arl3, hits give low values 1.04 | S. cerevisiae deletion strains, locus YPL055C, strain LGE1, hits give low values 1 | S. cerevisiae deletion strains, locus YPL078C, strain atp4, hits give low values 1.02 | S. cerevisiae deletion strains, locus YPL106C, strain sse1, hits give low values 1.02 | S. cerevisiae deletion strains, locus YPL240C, strain hsp82, hits give low values 1.03 | S. cerevisiae deletion strains, locus YPL241C, strain CIN2, hits give low values 0.999 | S. cerevisiae deletion strains, locus YPL256C, strain CLN2, hits give low values 0.977 | S. cerevisiae deletion strains, locus YPR119W, strain clb2, hits give low values 0.987 | S. cerevisiae deletion strains, locus YPR141C, strain kar3, hits give low values 0.99 | S. cerevisiae deletion strains, locus YPR163C, strain tif3, hits give low values 0.982 | S. cerevisiae deletion strains, locus YPR167C, strain met16, hits give low values 0.973 | S. cerevisiae deletion strains, strain wtn01, hits give low values 0.991 | S. cerevisiae strains, strain wild type, hits give low values 0.995
